# In all, about 310,000 compounds went through this assay and about 1,300 (0.42%) were called active. The sample holds actives, similar compounds and a random draw of the others, so the mix is not that of the screen.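 The calls were made as follows: active = B-score of calcium response area above 5 SD of library B-scores, with initial fluorescence ratio within 5 SD of library; inactive = the rest.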
# Target: Short transient receptor potential channel 4 (Mus musculus) (UniProt Q9QUQ5)
# Assay: positive allosteric modulators of TRPC4, primary screen, cell-based, mouse TRPC4beta, HEK293 mu-opioid, Fluo-4 calcium (AID 2227);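 as to B-score: B-score of integrated fluorescence ratio over time as area under calcium response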
# Details: DAMGO EC20, Fluo-4 Ca2+ flux, at 10 µM; stronger effect = higher value
# Sequence of Short transient receptor potential channel 4 (Mus musculus) (Q9QUQ5 whole entry, looked up): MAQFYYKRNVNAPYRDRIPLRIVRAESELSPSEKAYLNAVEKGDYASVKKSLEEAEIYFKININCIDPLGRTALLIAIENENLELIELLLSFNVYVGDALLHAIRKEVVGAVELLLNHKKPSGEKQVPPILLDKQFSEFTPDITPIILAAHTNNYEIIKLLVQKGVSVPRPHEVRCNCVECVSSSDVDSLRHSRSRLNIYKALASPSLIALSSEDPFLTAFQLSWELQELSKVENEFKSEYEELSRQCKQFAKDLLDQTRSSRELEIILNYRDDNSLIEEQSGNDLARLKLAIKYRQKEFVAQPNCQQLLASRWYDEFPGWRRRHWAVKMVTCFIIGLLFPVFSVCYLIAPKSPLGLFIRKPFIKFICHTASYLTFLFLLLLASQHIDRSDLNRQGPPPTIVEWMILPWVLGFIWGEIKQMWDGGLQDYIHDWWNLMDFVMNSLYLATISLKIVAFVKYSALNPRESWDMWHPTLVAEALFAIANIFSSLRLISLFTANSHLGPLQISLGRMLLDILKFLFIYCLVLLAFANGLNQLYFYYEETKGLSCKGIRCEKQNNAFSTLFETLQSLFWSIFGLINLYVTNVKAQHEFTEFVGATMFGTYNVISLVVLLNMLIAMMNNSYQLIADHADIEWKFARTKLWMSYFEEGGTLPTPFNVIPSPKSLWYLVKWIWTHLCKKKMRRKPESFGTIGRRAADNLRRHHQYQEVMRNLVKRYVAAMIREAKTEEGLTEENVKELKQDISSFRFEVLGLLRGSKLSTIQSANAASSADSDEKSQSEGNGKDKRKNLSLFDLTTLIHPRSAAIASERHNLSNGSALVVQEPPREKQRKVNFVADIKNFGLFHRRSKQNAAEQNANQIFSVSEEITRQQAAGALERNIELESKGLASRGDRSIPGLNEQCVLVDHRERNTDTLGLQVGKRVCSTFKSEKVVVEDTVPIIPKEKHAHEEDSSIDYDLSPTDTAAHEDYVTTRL
row,SMILES,B-score
1,CCOC(=O)C(O)(c1ccc(NC(=O)c2ccco2)c(OC)c1)C(F)(F)F (stereo not given),inactive
2,Cc1ccc(N(C)C(=O)Oc2cccc3ccc(C)nc23)cc1,inactive
3,COC(=O)C1=C(c2cc3ccccc3s2)C[C@@H]2CC[C@H]1N2C(=O)NCCO,inactive
4,COc1ccccc1C1=NCc2nnc(CSC)n2-c2ccc(Cl)cc21,inactive
5,O=C(Cc1ccccc1[N+](=O)[O-])N1CCN(Cc2ccc3c(c2)OCO3)CC1,inactive
6,CC(=NCc1ccc2c(c1)OCO2)c1c(O)[nH]c(=O)[nH]c1=O,inactive
7,O=c1c2ccccc2nc(-c2ccco2)n1-c1ccc(Br)cn1,inactive
8,O=c1[nH]c(=S)n(C2CC2)c(O)c1/C=N/N1CCOCC1,inactive
9,CN(C)C(=O)Oc1ccc2c(c1)O/C(=C\c1ccccc1)C2=O,inactive
10,Cc1ccc2c(c1)=C/C(=C\c1c(O)[nH]c(=O)[nH]c1=O)C(=O)N=2,inactive
11,CNC(=O)O/N=C(\N)Cc1csc2ccccc12,inactive
12,Fc1ccc(N2CCN(Cc3ccc4c(c3)OCO4)CC2)cc1,inactive
13,CCOC(=O)C(O)(c1ccc(N)c(OC)c1)C(F)(F)F (stereo not given),inactive
14,O=C(Cn1c(=O)n(CC2CS2)c2ccccc21)N1CCCCC1 (stereo not given),inactive
15,CCN1CCN(Cc2cc(OC)c3c(c2)OCO3)CC1,11 (active)
16,Cc1ccc(-c2nc3ccccc3c(=O)n2-c2ccc(Br)cn2)cc1,12 (active)
17,CCN1CC2C3CCC(C)(O3)C2C1 (stereo not given),15 (active)
18,COC(=O)C(O)(c1ccc(NC(=O)c2ccco2)c(OC)c1)C(F)(F)F (stereo not given),12 (active)
19,O=c1c2ccccc2nc(-c2ccccc2)n1-c1ccccn1,inactive
20,Cc1cc2ccccn2c1C(C[N+](=O)[O-])c1c(F)cccc1Cl (stereo not given),inactive

# Reference: PubChem BioAssay AID2227 (Johns Hopkins Ion Channel Center, 2009)
